Most compounds without a hit are left out; they make up all but 2.2% or so of the library.
LMP1 NFkB inh: inhibitors of Epstein-Barr LMP1-induced NF-kappaB reporter. LMP1-induced NF-kappaB luciferase reporter cells, luminescence. 0.69% of 350,000 active. inhibition, % at 12.5 µM; in the data active means inhibition above about 41%; inconclusive means no clear call, values can overlap the other calls;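 further: 0% = neutral control wells and 100% = reference inhibitor control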
Shn3 3UTR inh: reduces Shn3 3'UTR luciferase signal in osteoblasts; Clone20 osteoblast Shn3 3'UTR firefly luciferase, 24 h; inhibition, % at 12.5 µM; 0.52% of 360,000 active; AID 588674;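 active means mean inhibition of at least 75% with every replicate also reaching 75%; inconclusive means mean inhibition at least 75% but some replicate below; inactive means mean inhibition below 75%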;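 further: 0% = median of neutral control wells and 100% = pilot-screen positive control compound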
LGR2 inh: Drosophila LGR2 receptor signaling inhibition; HEK293 LGR2, CRE-luciferase, bursicon-stimulated, 4 h; inhibition, % at 9.99 µM; 0.35% of 380,000 active; AID 720647;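 active means drop in luminescence signal, shown as inhibition above about 50% in the replicate tests, limit read from the data, passing the limit was not always enough; inconclusive means probably only some replicates passing the limit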;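 further: agonist challenge used bursicon conditioned medium at about half maximal strength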
EWS-Fli block: inhibitors of EWS/Fli oncoprotein transcriptional activity. A673 NR0B1-luciferase reporter, viability-normalised. inhibition, % at 12.6 µM. 0.67% of 350,000 active;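 active means mean inhibition of at least 50% after viability correction, with every replicate also passing that limit; inconclusive means mean reaches 50% but only one of two replicates passes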;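 further: firefly luciferase signal divided by Alamar Blue viability fluorescence both relative to DMSO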
PAX8 inh HTS: inhibitors of PAX8 transcriptional activity in RMG-I cells; RMG-I TPO-luciferase reporter, SteadyGlo, 24 h; inhibition, % at 12.6 µM; 1.2% of 360,000 active; AID 652154;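 active means mean replicate inhibition at least 60% with every replicate also reaching 60%; inconclusive means only one of the two criteria is met; inactive means mean below 60% and not all replicates reaching 60%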;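 further: luciferase light reporting Pax8 driven TPO promoter activity; plate controls were median of neutral control wells for no effect and mitoxantrone controls for full effect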
TRPM1 prom inh: inhibitors of MITF-driven TRPM1 promoter in melanoma cells | AID 488899 | inhibition, % at 12.5 µM | SK-MEL-5 TRPM1 promoter luciferase, 24 h | 0.83% of 330,000 active;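 active means mean inhibition across replicates of 60% or more, whatever share of single replicates reaches that level; inconclusive means some that reach 60%, reason not given; inactive means mean inhibition across replicates below 60%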
Starred values were filed as active, the others as inactive; ? = inconclusive; . = not tested or not shown; ! = not active in a repeat.

SMILES | LMP1 NFkB inh | Shn3 3UTR inh | LGR2 inh | EWS-Fli block | PAX8 inh HTS | TRPM1 prom inh
COC1=CC(=O)c2nc(Cl)ccc2C1=O | . | 98* | 80* | 40 | 107* | .
Cc1cc(C)c(C(=O)/C=C/C=C/c2ccccc2)c(=O)[nH]1 | 7 | -7 | 0 | . | -13 | -14
COc1ccc(NC(=O)N(C)C[C@H]2Oc3ccc(NC(=O)NC(C)C)cc3C(=O)N([C@@H](C)CO)C[C@H]2C)cc1 | . | . | 2 | -6 | 3 | .
Cc1ccc(-c2cc(C(=O)N/N=C/C(Br)=C/c3ccccc3)n[nH]2)o1 | -20 | 5 | -28 | 6 | 74* | 12
OC[C@H]1O[C@@H](n2cnc3c(NC4CCCC4)ncnc32)[C@H](O)[C@@H]1O | 12 | 5 | . | -12 | 24 | -14
COc1ccc2[nH]c3c(C)c4ccncc4c(C)c3c2c1 | -11 | -45 | . | 59* | . | 95*
CC(C)=CCC/C(C)=C/CNC(=O)C[C@H]1C[C@H](C(=O)N2CCOCC2)[C@@]2(C)c3[nH]c4ccc(Cl)cc4c3CCN2C1=O | 1 | 40 | 63* | 36 | 104* | 9
C[C@H](CO)N1C[C@H](C)[C@@H](CN(C)S(=O)(=O)c2ccc(Cl)cc2)Oc2ccc(NC(=O)CCC(F)(F)F)cc2CC1=O | . | . | 13 | 5 | 15 | .
O=C(NC(=S)N1CCN(c2ccc(O)cc2)CC1)c1ccco1 | -1 | -25 | -4 | -4 | 2 | -10
CC(=C\C(=O)O)/C(=C/c1ccc(C)o1)C(=O)O | -3 | 0 | -23 | 4 | 76* | 4
CN(C)c1cc[n+](CC(=O)c2ccc(-c3ccccc3)cc2)cc1 | -15 | 73 | 4 | 37 | 98* | 70*
COc1cc2c(cc1OC)C(c1ccc(-c3ccccc3Cl)o1)=NCC2 | 51* | 65 | ? | 36 | . | 10
COc1cccc(C(=O)Nc2ccc3c(c2)C(=O)N(C)[C@H]2CC[C@H](CC(=O)NCc4ccccc4F)O[C@H]2CO3)c1 | . | . | 11 | 1 | -1 | .
COc1ccccc1S(=O)(=O)N(C)C[C@H]1Oc2cc(C#CCC3CCCC3)ccc2S(=O)(=O)N([C@@H](C)CO)C[C@@H]1C | . | . | -42 | 20 | 82* | .
CCOC(=O)C1(Cc2ccc(OC)cc2)CCN(C(=O)CN2CCOC2=O)CC1 | -5 | -20 | -27 | -53 | -18 | -13
CC(C)(C)c1ccc(C(=O)N2CCCCCC2=O)cc1 | 39 | . | . | . | 37 | 81*
Oc1ccc(Nc2nc(N3CCCC3)c3ccccc3n2)cc1 | -12 | 9 | 76* | . | . | 28
COc1ccc(S(=O)(=O)N2CCN(c3cc(-c4ccccc4)nc4ncnn34)CC2)cc1 | -13 | 87* | 13 | 11 | . | 20
C[C@H](CO)N1C[C@H](C)[C@H](CN(C)S(=O)(=O)c2ccc(Cl)cc2)OCCCC[C@H](C)Oc2ccc(NC(=O)Nc3ccc(C(F)(F)F)cc3)cc2C1=O | . | . | 17 | -20 | 78* | .
CC(C)CN(C(=O)COC(=O)/C=C/c1ccc(Cl)c(Cl)c1)c1c(N)n(Cc2ccccc2)c(=O)[nH]c1=O | 10 | -11 | -6 | 14 | -20 | 100*
COc1ccc(CN(C)C[C@@H]2Oc3c(NS(=O)(=O)c4c(C)noc4C)cccc3C(=O)N([C@H](C)CO)C[C@@H]2C)cc1 | . | . | -41 | -15 | . | .
Cc1ccc(S(=O)(=O)CCC(=O)OCC(=O)Nc2cc(S(=O)(=O)N3CCOCC3)ccc2C)cc1 | 4 | 88* | 1 | 3 | . | -10
Clc1ccccc1/C=N/Nc1cc(N2CCOCC2)ncn1 | -25 | -117 | -27 | -83 | -36 | -59
CO[C@H]1CN(C)C(=O)c2cc(NS(C)(=O)=O)ccc2OC[C@@H](C)N(CC2CCOCC2)C[C@H]1C | . | . | 6 | 10 | 4 | .
O=C(N[C@H]1CC[C@H](CCNS(=O)(=O)c2ccc(F)cc2)O[C@@H]1CO)c1cnccn1 | . | . | -7 | 6 | -7 | .
SMILES | LMP1 NFkB inh | Shn3 3UTR inh | LGR2 inh | EWS-Fli block | PAX8 inh HTS | TRPM1 prom inh
CCCCCCCCCCOC(=O)Cn1c(COc2ccc(OC)cc2)[n+](C)c2ccccc21 | -4 | 94*! | . | . | . | 85*
Cn1c(=O)c2c(nc(NCc3ccco3)n2C)n(C)c1=O | -10 | 0 | . | . | . | -5
Cc1ccccc1Nc1nc(N)c2ccccc2n1 | 4 | -47 | 3 | -20 | -76 | -27
CCCOc1ccc(C(=O)C(CN2CCCC2)c2ccccc2)cc1 (configuration not stated) | -36 | 95* | 27 | 61* | 52 | 77*
O=Cc1s/c(=N\S(=O)(=O)c2ccccc2)n(CCCCl)c1Cl | 3 | 93* | 72* | 55* | 76* | 97*
c1ccc(-c2noc(-c3ccno3)n2)nc1 | 4 | -8 | -15 | -17 | -45 | -12
C[C@@H]1CN([C@H](C)CO)C(=O)c2cccc(NC(=O)Nc3ccccc3)c2O[C@@H]1CN(C)Cc1ccc2c(c1)OCO2 | . | . | -5 | -7 | 1 | .
CCN1CCN(C(=O)c2cc(COc3ccc4ncccc4c3)on2)CC1 | 19 | 54 | -15 | 5 | 24 | 7
Cc1[nH]c2ccc(C(=O)N3CCN(c4ccccc4Cl)CC3)cc2c1C | 1 | -5 | 0 | . | 8 | -1
CN(C)C(=O)C[C@H]1CC[C@@H]2[C@H](COC[C@H](O)CN2C(=O)C2CCCC2)O1 | . | . | -19 | -2 | -20 | .
CN1CCN(C2=C(NS(=O)(=O)c3cccs3)C(=O)c3ccccc3C2=O)CC1 | -11 | 5 | -17 | -5 | 8 | 77*
Oc1ccc(/C=N\Nc2cc(N3CCOCC3)nc(N3CCOCC3)n2)c(O)c1 | 0 | 9 | 29 | -4 | 87* | 3
CCCCCCCCCCOC(=O)Cn1c(COc2ccccc2)[n+](C)c2ccccc21 | 29 | ? | 12 | 29 | 71* | 11
Cc1noc(C)c1S(=O)(=O)N(C)C[C@H]1Oc2ccc(NC(=O)CCN3CCOCC3)cc2CC(=O)N([C@@H](C)CO)C[C@H]1C | . | . | -10 | -5 | -27 | .
CCc1ccccc1N(CC(=O)N1CCCC1)S(C)(=O)=O | 9 | -5 | 6 | -4 | 1 | -14

Screens: PubChem, Broad Institute
